PubChem BioAssay
For part of these data: Potency and affinity values are given separately. Records with an inconclusive call do not appear. This is one part of the list. Calls of active or inactive are those of the source. Unless noted, the rule behind the calls is not given here.

Assays:
[1] = RMG-1 ovarian cancer cell viability loss – cherry-pick, dose response (AID 687029;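 active = signal drop whose fitted half-maximal concentration is at most twice the top valid dose, in every test run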;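 note: cells exposed to compound for 96 hours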)
[2] = IOSE-T80 viability loss, PAX8-independent line – cell-based, cherry-pick, selectivity assay for PAX8 inhibitor project, dose response (AID 687032;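 active = fitted half-maximal concentration for viability loss no higher than twice the top valid dose, in every repeat run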;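 note: cells exposed to compound for 96 h before reading; 0% = neutral control wells and -100% = 2 µM mitoxantrone kill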)
[3] = general cell-killing toxicity readout – plate reader, dry powder samples, cytotoxicity control for PAX8 inhibitor project, dose response (AID 743021)
[4] = toxicity toward immortalized ovarian surface epithelium – cell-based, plate reader, dry powder samples, cytotoxicity control for PAX8 inhibitor project, dose response (AID 743045);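 note: 0% = neutral control median and -100% = positive control median; more negative values mean more cell killing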
[5] = A2780 cell killing – plate reader, dry powder samples, cytotoxicity control, dose response (AID 743046);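 note: 0% = neutral control wells and -100% = cytotoxic reference compound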
[6] = IGROV1 cell killing – plate reader, dry powder samples, PAX8 inhibitor project, dose response (AID 743043);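 note: more negative means fewer viable cells or more cytotoxicity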
[7] = OVCAR8 cell viability loss – plate reader, dry powder samples, PAX8 project, dose response (AID 743197)
[8] = OVCAR-3 cell viability loss – plate reader, dry powder samples, PAX8 inhibitor project, dose response (AID 743044); conditions: max activity: at 35 µM, active compounds read low unless noted
[9] = small-molecule DNA binding by polarization – biochemical, fluorescence polarization, cherry-pick, counter-screen for EWS/Fli inhibitor project, dose response (AID 720586;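 active = fitted curve reaches a 35% signal fall AC35 below twice the sample's top valid tested dose, actives reach about 48 µM in these data; inactive = the rest, including activity in the rising direction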;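 note: 0% = neutral control median and -100% = 10 µM mitoxantrone control median; lower polarization ratio signals compound binding to DNA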)
[10] = A549 cell cytotoxicity, dose response, cytotoxicity control, plate reader, cherry-pick, antagonist series (AID 743412);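 note: 0% = neutral control wells and -100% = positive control wells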
[11] = toxicity toward HepG2 liver cells – cell-based, plate reader, cherry-pick, antagonist series, cytotoxicity control, dose response (AID 743416);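 note: 0% = neutral control wells and -100% = positive control wells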
[12] = CMV-driven luciferase expression suppression in HEK293 – cell-based, luminescence, dry powder, counter-screen for Pax8 inhibitor project, dose response (AID 743020;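 active = signal-lowering compounds whose fitted half-maximal concentration is at or below twice the top tested dose in every run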;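 note: HEK293 cells stably expressing the CMV luciferase reporter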)
[13] = molecular target: Melanocortin receptor 4 (Homo sapiens) (UniProt P32245); assay: blockade of melanocortin 4 receptor signaling – cell-based, plate reader, cherry pick, counter-screen for LGR2 antagonist project, dose response (AID 743444)

C[C@@H]1CN([C@@H](C)CO)C(=O)Cc2cc(N(C)C)ccc2O[C@H]1CN(C)Cc1ccc(C(=O)Nc2ccccc2N)cc1
inactive: outcome [1] | outcome [2] | outcome [3] | outcome [4] | outcome [5]

CC(C)CC#Cc1ccc2c(c1)O[C@@H](CN(C)S(=O)(=O)c1ccc(F)cc1)[C@@H](C)CN([C@@H](C)CO)S2(=O)=O
inactive: outcome [1] | outcome [2] | outcome [3] | outcome [4] | outcome [5]

CC(C)CC#Cc1ccc2c(c1)O[C@@H](CN(C)Cc1ccncc1)[C@H](C)CN([C@H](C)CO)S2(=O)=O
inactive: outcome [1] | outcome [2] | outcome [3] | outcome [6] | outcome [5]

C[C@@H]1CN([C@H](C)CO)C(=O)c2cc(NS(=O)(=O)c3ccc(Cl)cc3)ccc2O[C@@H](C)CCCCO[C@H]1CN(C)S(=O)(=O)c1ccc(Cl)cc1
inactive: outcome [1] | outcome [2] | outcome [3] | outcome [4]

C[C@@H]1CN([C@H](C)CO)C(=O)c2cc(NS(=O)(=O)c3ccc(Cl)cc3)ccc2O[C@@H](C)CCCCO[C@H]1CN(C)Cc1ccc(Cl)c(Cl)c1
inactive: outcome [1] | outcome [2] | outcome [3] | outcome [6] | outcome [4] | outcome [5] | outcome [7]

C[C@@H]1CN([C@@H](C)CO)C(=O)Cc2cc(NC(=O)Nc3ccccc3)ccc2O[C@H]1CN(C)Cc1ccc(Oc2ccccc2)cc1
inactive: outcome [1] | outcome [2] | outcome [3] | max activity [8] -64.8% | outcome [4] | outcome [5] | outcome [7]

C[C@@H]1CCCCO[C@H](CN(C)C(=O)Nc2ccc(C(F)(F)F)cc2)[C@@H](C)CN([C@@H](C)CO)C(=O)c2cc(NS(=O)(=O)c3ccc(Cl)cc3)ccc2O1
inactive: outcome [1] | outcome [2] | outcome [3] | outcome [4]

C[C@@H]1CN([C@H](C)CO)C(=O)c2cc(NS(=O)(=O)c3ccc(Cl)cc3)ccc2O[C@@H](C)CCCCO[C@@H]1CN(C)CC1CCCCC1
inactive: outcome [1] | outcome [2] | outcome [3] | outcome [4] | outcome [5]

O=C(Nc1ccccc1)N1C[C@@H]2N[C@H](C1)[C@@H]2c1ccc(/C=C/c2ccccc2)cc1
inactive: outcome [1] | outcome [2] | outcome [3] | outcome [6] | outcome [4] | outcome [7]

Cc1ccc(S(=O)(=O)Nc2ccc3c(c2)C(=O)N([C@@H](C)CO)C[C@H](C)[C@H](CN(C)Cc2ccc(C(F)(F)F)cc2)OCCCC[C@H](C)O3)cc1
inactive: outcome [1] | outcome [2] | outcome [3] | outcome [4] | outcome [5]

COc1ccc(S(=O)(=O)Nc2ccc3c(c2)C(=O)N([C@H](C)CO)C[C@@H](C)[C@@H](CN(C)Cc2ccc(C(F)(F)F)cc2)OCCCC[C@H](C)O3)cc1
inactive: outcome [1] | outcome [2] | outcome [3] | outcome [6] | outcome [4] | outcome [5] | outcome [7]

NC(=NCCCCCCN=C(N)/N=C(\N)Nc1ccc(Cl)cc1)/N=C(\N)Nc1ccc(Cl)cc1
inactive: outcome [1] | outcome [2] | outcome [3] | outcome [4]

C[C@@H]1CCCCO[C@H](CN(C)Cc2ccc(Cl)c(Cl)c2)[C@H](C)CN([C@@H](C)CO)C(=O)c2cc(NS(=O)(=O)c3ccc(Cl)cc3)ccc2O1
inactive: outcome [1] | outcome [2] | outcome [3] | outcome [4] | outcome [5]

Cc1ccc(-c2ccc([C@H]3[C@H](CO)N4CCCCN(S(=O)(=O)c5cccc(C)c5)C[C@@H]34)cc2)cc1
inactive: outcome [1] | outcome [2] | outcome [3] | outcome [4] | outcome [5]

COc1ccc2c3c(n(C)c2c1)[C@H](CO)N(Cc1ccccc1)CC31CCN(S(=O)(=O)c2ccc(C)cc2)CC1
inactive: outcome [1] | outcome [2] | outcome [3] | outcome [4]

O=C(C[C@@H]1CC[C@@H]2[C@H](COC[C@@H](O)CN2C(=O)Nc2ccc(C(F)(F)F)cc2)O1)NC1Cc2ccccc2C1
inactive: outcome [1] | outcome [2] | outcome [3] | max activity [8] -24.5% | outcome [4] | outcome [5] | outcome [7]

COc1cccc(-c2ccc3c(c2)[C@H]2[C@H](CCN2C(=O)c2ccccc2F)[C@H](CO)N3C)c1
inactive: outcome [1] | outcome [2] | outcome [3] | outcome [4] | outcome [5]

Cc1ccc(S(=O)(=O)Nc2ccc3c(c2)C(=O)N([C@@H](C)CO)C[C@H](C)[C@@H](CN(C)C(=O)Nc2cccc4ccccc24)OCCCC[C@@H](C)O3)cc1
inactive: outcome [1] | outcome [2] | outcome [3] | outcome [6] | outcome [4] | outcome [5] | outcome [7]

C[C@H](CO)N1C[C@H](C)[C@@H](CN(C)Cc2ccc(C(F)(F)F)cc2)OCCCC[C@H](C)Oc2ccc(NS(=O)(=O)c3ccc(Cl)cc3)cc2C1=O
inactive: outcome [1] | outcome [2] | outcome [3] | outcome [4]

Cc1ccc(S(=O)(=O)Nc2ccc3c(c2)C(=O)N([C@H](C)CO)C[C@@H](C)[C@@H](CN(C)CC2CCCCC2)OCCCC[C@@H](C)O3)cc1
inactive: outcome [1] | outcome [2] | outcome [3] | outcome [4]

COc1ccc(S(=O)(=O)Nc2ccc3c(c2)C(=O)N([C@@H](C)CO)C[C@H](C)[C@@H](CN(C)C(=O)Nc2ccc(C(F)(F)F)cc2)OCCCC[C@@H](C)O3)cc1
inactive: outcome [1] | outcome [2] | outcome [3] | outcome [4]

C[C@H]1CCCCO[C@H](CN(C)C(=O)c2ccccc2)[C@@H](C)CN([C@@H](C)CO)C(=O)c2cc(NC(=O)Nc3ccc(C(F)(F)F)cc3)ccc2O1
inactive: outcome [1] | outcome [2] | outcome [3] | outcome [4] | outcome [5]

C[C@H]1CCCCO[C@H](CN(C)C(=O)Nc2ccc(C(F)(F)F)cc2)[C@@H](C)CN([C@@H](C)CO)C(=O)c2cc(NC(=O)Nc3ccccc3)ccc2O1
inactive: outcome [1] | outcome [2] | outcome [3] | outcome [4]

Cn1nnnc1Sc1ncnc2scc(-c3ccc(F)cc3)c12
inactive: outcome [1] | outcome [2] | outcome [3] | outcome [8]

C[C@@H]1CCCCO[C@@H](CN(C)S(=O)(=O)c2ccc(Cl)cc2)[C@H](C)CN([C@H](C)CO)C(=O)c2cc(NS(=O)(=O)c3ccc(Cl)cc3)ccc2O1
inactive: outcome [1] | outcome [2] | outcome [3] | outcome [4]

C[C@@H]1CN([C@H](C)CO)C(=O)c2cc(NS(=O)(=O)c3cccs3)ccc2O[C@@H](C)CCCCO[C@@H]1CN(C)Cc1ccc(Cl)c(Cl)c1
inactive: outcome [1] | outcome [2] | outcome [3] | outcome [4]

COc1ccc(CN(C)C[C@@H]2OCCCC[C@H](C)Oc3ccc(NC(=O)Nc4ccc(C(F)(F)F)cc4)cc3C(=O)N([C@@H](C)CO)C[C@H]2C)cc1
inactive: outcome [1] | outcome [2] | outcome [6] | outcome [4]

COc1ccc(S(=O)(=O)Nc2ccc3c(c2)C(=O)N([C@H](C)CO)C[C@H](C)[C@@H](CN(C)S(=O)(=O)c2ccc(Cl)cc2)OCCCC[C@H](C)O3)cc1
inactive: outcome [1] | outcome [2] | outcome [4]

O=C(C[C@@H]1C[C@@H]2c3cc(NS(=O)(=O)c4ccc(F)cc4)ccc3O[C@@H]2[C@@H](CO)O1)NCc1ccc(Oc2ccccc2)cc1
inactive: outcome [1] | outcome [2] | outcome [6] | outcome [4]

Oc1c(Cl)cc(Cl)c(Cl)c1Cc1c(O)c(Cl)cc(Cl)c1Cl
inactive: outcome [1] | AC35 [9] | outcome [3]

COc1ccc(S(=O)(=O)N(C)C[C@@H]2Oc3ccc(NC(=O)Nc4ccc(C(F)(F)F)cc4)cc3CC(=O)N([C@H](C)CO)C[C@@H]2C)cc1
inactive: outcome [1] | outcome [2] | outcome [3] | activity change, negative = cytotoxicity [5] -15.3% [at 8 µM]

Cc1ccc2nc(-c3ccc(Br)cc3)cn2c1
inactive: outcome [1] | outcome [2] | outcome [10] | outcome [11]

C[C@H](CO)N1C[C@H](C)[C@H](CN(C)Cc2ccc3c(c2)OCO3)OCCCC[C@H](C)Oc2ccc(NC(=O)Nc3ccc(C(F)(F)F)cc3)cc2C1=O
inactive: outcome [1] | outcome [2] | outcome [6] | max activity [8] -20.3% [at 0.26 µM, active compounds read low] | outcome [4] | outcome [5] | outcome [7]

C[C@@H]1CN([C@@H](C)CO)S(=O)(=O)c2ccc(C#Cc3ccccc3F)cc2O[C@H]1CN(C)C(=O)Cc1ccccc1
inactive: outcome [1] | outcome [2] | outcome [6] | outcome [4] | outcome [5]

COc1ccc(S(=O)(=O)Nc2ccc3c(c2)C(=O)N([C@@H](C)CO)C[C@@H](C)[C@H](CN(C)Cc2ccc(C(F)(F)F)cc2)OCCCC[C@H](C)O3)cc1
inactive: outcome [1] | outcome [2] | outcome [6] | max activity [8] -37.4% | outcome [4] | outcome [5] | outcome [7]

N#C[C@H]1[C@H](c2ccc(C#Cc3ccccc3F)cc2)[C@H](CO)N1C(=O)C1CCC1
inactive: outcome [1] | outcome [2] | outcome [6] | outcome [4] | outcome [5] | outcome [7]

Cc1ccc(S(=O)(=O)Nc2ccc3c(c2)C(=O)N([C@H](C)CO)C[C@@H](C)[C@H](CN(C)Cc2ccc(C(F)(F)F)cc2)OCCCC[C@H](C)O3)cc1
inactive: outcome [1] | outcome [2] | outcome [4]

COc1ccc(NC(=O)Nc2ccc3c(c2)C(=O)N([C@H](C)CO)C[C@H](C)[C@H](CN(C)Cc2ccc(C(F)(F)F)cc2)OCCCC[C@H](C)O3)cc1
inactive: outcome [1] | outcome [2] | outcome [4] | outcome [5]

CCCCCCCCn1c2c(c(=N)c3c1CCC3)CCCC2
inactive: outcome [1] | AC35 [9] | outcome [12] | outcome [3]

Cn1cnc(S(=O)(=O)N2C[C@@H]3N[C@H](C2)C3c2ccc(-c3ccccc3F)cc2)c1 (some centres undefined)
inactive: outcome [1] | outcome [2] | outcome [3] | outcome [5]

O=C(C1CC1)N1C[C@@H]2N[C@H](C1)C2c1ccc(-c2cccc(F)c2)cc1 (some centres undefined)
inactive: outcome [1] | outcome [2] | outcome [3] | outcome [5]

COc1cccc(-c2ccc(C3[C@@H]4CN(C(=O)C5CC5)C[C@H]3N4)cc2)c1 (some centres undefined)
inactive: outcome [1] | outcome [2] | outcome [3] | outcome [4] | outcome [5] | outcome [10] | outcome [11] | outcome [13]
